Our source for the inhibition values is PubChem BioAssay AID778 (Sanford-Burnham Center for Chemical Genomics, 2007).

Out of some 96,000 compounds screened, about 20,000 (21%) were called active. These entries were drawn from the full list. Values without a mark were called inactive.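 How the source made its calls: active means CYP2C19 inhibition above a set limit at 5 µM in the primary screen (cut at about 50% in these data); inactive means the rest.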

For the experiment, the target named is Cytochrome P450 2C19 (Homo sapiens) (UniProt P33261). As to the kind of experiment: blockers of cytochrome P450 2C19 activity – biochemical, luminescence, ADME assay, primary screen (AID 778).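 Further: plate controls were negative control wells for no effect and 2.5 mM tranylcypromine positive control for full effect.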 The note with it: CYP2C19 Supersomes, luciferin-H EGE luminescence, 30 min; at 5 µM; hits give high values.
Cytochrome P450 2C19 (Homo sapiens), sequence (P33261 whole entry, looked up): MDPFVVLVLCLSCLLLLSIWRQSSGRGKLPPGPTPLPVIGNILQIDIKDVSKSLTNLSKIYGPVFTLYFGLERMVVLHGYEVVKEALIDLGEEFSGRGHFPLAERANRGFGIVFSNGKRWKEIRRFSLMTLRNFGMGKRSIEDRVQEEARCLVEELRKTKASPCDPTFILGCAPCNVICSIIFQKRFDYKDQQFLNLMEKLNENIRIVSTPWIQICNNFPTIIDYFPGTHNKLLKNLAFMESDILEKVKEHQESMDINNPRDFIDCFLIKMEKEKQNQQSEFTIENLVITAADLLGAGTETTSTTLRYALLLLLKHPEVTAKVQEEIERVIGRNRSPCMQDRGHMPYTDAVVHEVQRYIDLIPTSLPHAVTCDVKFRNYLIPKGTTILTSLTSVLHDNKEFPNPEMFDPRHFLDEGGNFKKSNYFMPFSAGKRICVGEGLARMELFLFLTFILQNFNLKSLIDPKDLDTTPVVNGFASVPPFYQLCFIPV
Take `CCN(CC)CCOC(=O)c1cc2cc(COC)ccc2o1`: the inhibition is -6.5%.
Regarding `CN1CCN(Cc2ccccc2C(F)(F)F)CC1`, the inhibition is 7.9%.
Under `Cc1ccc(C)c(NC2=NCCCS2)c1` stands 7.4%; under `Cc1ccc(P(=S)(c2ccc(C)o2)N2CCOCC2)o1`, 36.5%; under `Fc1cccc(F)c1CN1CCN(Cc2c(F)cccc2F)CC1`, 94.4% (active).
As to `O=C(c1cc(S(=O)(=O)N2CCOCC2)ccc1F)N1CCC2(CC1)OCCO2`, the inhibition was -8%.
In the case of `CN1CCC(N(C)Cc2cccnc2)CC1`, the inhibition was -0.7%.
Under `O=C(CCN1CCCCC1)NCC(=O)Nc1ccc(Br)cc1C(=O)c1ccccc1` stands -17.3%; under `CC(=O)N1CN2CN(C(C)=O)CC(C(=O)c3ccc(Br)cc3)(C2)C1`, -5.5%.
The same measure for `CNP1(NC)=Nc2nn(-c3ccccc3)c(N)c2C(c2ccccc2)=N1`: -1.8%; for `Cc1ccc(N(C)C(=O)Oc2cccc3ccc(C)nc23)cc1`: 55.4% (active).
The same measure for `O=C1/C(=C\c2ccc3c(c2)OCO3)N2CCC1CC2`: 40%; for `CCN(CC)C(=O)c1ccc(NC(=O)c2cc(-n3cnnc3)ccc2Cl)cc1`: 11.1%.
`CCOc1ccc(CN(CCCl)CCCl)cc1C(=O)OC`: the inhibition was 63.9% (active).
Under `COc1ccc(C(=O)C2CN(C)CC2C(=O)c2ccc(OC)cc2)cc1` (stereo not given) stands 8.9%; under `COc1ccccc1N=C1SCCCN1C`, -31.2%.
The same measure for `COc1ccccc1CN1CCN(C(=O)Cc2ccccc2)CC1`: 68.1% (active); for `CCN1c2nc3c(C)cccn3c(=O)c2CC2(C(=O)N(C)C(=O)N(C)C2=O)C1C` (stereo not given): -11.5%; for `COc1ccc(S(=O)(=O)NCc2ccc(C(=O)N3CCC4(CC3)OCCO4)cc2)cc1`: -0.4%.
For the molecule `CCCCCn1c(=O)c(C(=O)Nc2c(C)n(C)n(-c3ccccc3)c2=O)c(O)c2ccccc21`, the inhibition was 1.4%.
Under `CC(C)(C)c1ccc(CN2C(=O)CN=C(c3ccccc3)c3ccccc32)cc1` stands 16.5%; under `O=C1NC(=O)C(C/C=C/c2ccccc2)C(=O)N1`, 5%.
On to `O=C(COc1ccc2ccccc2c1)N1CCN(Cc2ccncc2)CC1`, for which the inhibition was 90.1% (active).
Regarding `CCOc1ccc(C2SCC(=O)Nc3c2c(C)nn3C2CCOC(C)(C)C2)cc1` (stereo not given), the inhibition was 7%.
The same measure for `CN1CCN(Cc2ccc(OC(F)(F)F)cc2)CC1`: 20.2%; for `CC(=NCC1CCCO1)c1c(O)n(-c2ccccc2)c(=O)[nH]c1=O` (stereo not given): 22.9%; for `Cc1cc(N2C(=O)C3CCCN3C2c2ccc(Cl)c(Cl)c2)no1` (stereo not given): 11.9%.
The same measure for `CCCC(C)n1[nH]c(=O)c2c1NC(=O)CSC2c1ccc(OC)c(OC)c1` (stereo not given): 7.2%.
`CCCCCn1c(=O)c(C(=O)NCc2ccccn2)c(O)c2ccccc21`: the inhibition was 26%.
Consider `C=Cn1ccnc1P(=S)(c1cc(N(CC)CC)ns1)c1nccn1C=C`, for which the inhibition was 18.8%.
Under `CC1(C)C(c2ccccc2)=NC(c2cccnc2)=[N+]1[O-]` stands 16.4%.
The same measure for `N[C@@H](Cc1c[nH]c2ccccc12)c1nnc(SCc2c(F)cccc2Cl)o1`: 74.1% (active); for `COC(=O)CN1C(=O)C2(C(C(=O)OC)=C(N)Oc3ccccc32)C2=C1CC(C)(C)CC2=O` (stereo not given): 18.2%.
In the case of `CC(C)c1ccc(OCC(=O)N2CCN(C)CC2)c(Br)c1`, the inhibition was 76% (active).
The same measure for `Cc1cccc(-n2c(C)nc3cc(C(=O)N4CCC5(CC4)OCCO5)ccc32)c1`: 6.6%; for `O=c1c2ccccc2nc(-c2ccc(Cl)cc2Cl)n1-c1ccncc1`: 76.4% (active).
On to `CCC(=O)CC(c1ccc([N+](=O)[O-])cc1)c1c(O)c2ccccc2oc1=O` (stereo not given), for which the inhibition is 1.3%.
The same measure for `COc1ccc(CCn2c(O)c(C=NC3CC3)c(=O)[nH]c2=O)cc1OC`: 94.9% (active).
The same measure for `CCC(=NCCc1ccccc1)c1c(O)n(C2CCCCC2)c(=O)[nH]c1=O`: 11.8%.
Under `O=C(CN1CCCCC1)Nc1ccc(Br)cc1C(=O)c1ccccc1Cl` stands 10.3%; under `Fc1ccc(N2CCN(Cc3ccc4c(c3)OCO4)CC2)cc1`, 22.5%.
As to `COc1ccc(CN2CCN(c3ccccc3F)CC2)c(OC)c1`, the inhibition is 86.7% (active).
The same measure for `O=c1c2ccccc2nc(-c2ccco2)n1-c1ccc(Br)cn1`: -3.5%.
`COC(=O)N(c1ccc(OC)cc1)P1(=S)OCCC(C)O1` (stereo not given): the inhibition is 21.5%.
In the case of `Cc1cc(C)cc(NC(=S)NC2CC3CCCC(C2)N3Cc2cccs2)c1` (stereo not given), the inhibition is 22.1%.
The same measure for `CC(=O)c1c(O)n(C2CCCCCC2)c(=O)[nH]c1=O`: 27%; for `CC[N+](CC)(CC)CCCCCCCCCC[N+](CC)(CC)CC`: 14.9%.
The same measure for `O=C(C1CC(=O)N(C2CCCC2)C1)N1CCC2(CC1)OCCO2` (stereo not given): 10.5%; for `CCCCn1c(O)c(C(CC)=NCc2ccco2)c(=O)[nH]c1=O`: 29.9%.
In the case of `COC(=O)C(c1ccccc1)N1CCCCCC1` (stereo not given), the inhibition was 12.8%.
